Here are results for 57 molecules from PubChem BioAssay AID1578 (Sanford-Burnham Center for Chemical Genomics, 2009).

Each structure is given as a SMILES string. Where “and” joins values, the source holds several entries; their conditions need not be identical. Equal entries are not always repeated. Out of some 290,000 compounds screened, about 3,000 (1%) were called active. Only a selection was taken, and actives are over-represented in it overall. Unmarked numbers belong to inactive results. Cut-off read from the data, not from the text of the source: active = inhibition mostly above about 36% (no sharp cut-off); inactive = mostly below about 34%.

A short description of the assay: inhibition of NOD1-driven NF-kB reporter – cell-based, luminescence, uHTS, primary screen (AID 1578).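 Note: HEK-293T reporter cells stimulated with the NOD1 agonist gamma-tri-DAP.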 The conditions noted are these: NOD1-driven NF-kB luciferase reporter cells, at 4 µM, stronger effect = higher value. A general note: A reporter such as luciferase makes a cellular process visible.
As usually defined, the inhibition is the relative decrease from the control value, in per cent. Regarding `CC(=O)c1ccccc1NC(=O)CCCNC(=O)c1ccc(Cl)cc1`, the inhibition is 17.3%. For the molecule `CNC(=O)C(=O)NCC1OCCN1S(=O)(=O)c1ccc(C)cc1` (configuration not stated), the inhibition was -22.7%. Take `Cc1cc(C)c(C#N)c(SCC(=O)c2cccs2)n1`: the inhibition is -63.4%. Take `CCOc1ccc(C(=O)Nn2cnnc2)cc1OCC`: the inhibition is -0.7%. As to `Fc1ccccc1NC(=S)NCCc1ccc(Cl)cc1`, the inhibition was -79.8%. On to `Cc1cccc(C)c1OCC(=O)Nc1cccc(C(=O)O)c1`, for which the inhibition is -10.3%.

For `CC(C)(C)C1=C(C#N)C(c2cccnc2)C(C#N)=C(N)O1` (configuration not stated), the inhibition is 19.8%. As for `COc1ccc(-c2nnn(CC(=O)c3c[nH]c4ccccc34)n2)cc1OC`, the inhibition is -7.9%. For the molecule `CCOC(=O)C1(CC)NC(c2ccc(OC)c(OC)c2)C2C(=O)N(c3cccc(C(C)=O)c3)C(=O)C21` (configuration not stated), the inhibition is -2.3%. Consider `COc1ccc(OC)c(NC(=O)c2cc(-c3cc(Cl)ccc3O)n[nH]2)c1`, for which the inhibition was 61.4% (active). Take `CCC1CCCCN1S(=O)(=O)c1ccc(NC(=O)c2cccnc2)cc1` (configuration not stated): the inhibition is 30.5%. Take `CC(C)N(CCCNC(=O)c1ccc(CS(=O)(=O)c2c(Cl)cccc2Cl)o1)Cc1ccccc1`: the inhibition was -4.4%. As for `CC(C)(C)NC(=O)C(c1ccccc1)N(Cc1ccco1)C(=O)c1csnn1` (configuration not stated), the figure is -0.4%; as for `CCOC(=O)N1CCN(C(=O)c2ccc(Cn3c(=S)[nH]c4cc(OCC)c(OCC)cc4c3=O)cc2)CC1`, 19.9%. On to `N#CC(C#N)=C(Nc1ccccc1)c1ccccc1`, for which the inhibition was 32.8% (active). Take `O=C(O)c1[nH]c2ccccc2c1C(c1cc(Br)ccc1O)c1c(C(=O)O)[nH]c2ccccc12`: the inhibition is 76.6% (active). Regarding `COc1ccc(N2CCN(C(=O)NC(=O)c3ccc(Cl)cc3)CC2)cc1`, the inhibition was -13.4%. As to `Nc1cccc(N2C(=O)c3cccc4c(N)ccc(c34)C2=O)c1`, the inhibition was 5.7%. Regarding `Cc1oc(-c2ccccc2Cl)nc1CSCC(=O)N1CCCC1`, the inhibition was 25.8%. For `c1ccc(-n2ncc3c(N4CCCCC4)ncnc32)cc1`, the inhibition was 61.4% (active). For the molecule `N#CC1(c2ccccc2)CCCN1C(=O)c1ccc(Br)cc1` (configuration not stated), the inhibition was -11.6%.

For `CC(C)c1ccc(/C=N/Nc2ccc(C(=O)O)cc2)cc1`, the inhibition is 64.4% (active). On to `COc1ccc(NC(=O)NCc2ccco2)cc1OC`, for which the inhibition was -24.4%. For `Fc1ccccc1/C=C1\CCCC2=C1Nc1nnnn1C2c1ccccc1F` (configuration not stated) the value was 11.4%; for `CC1(O)CC(c2ccc(Cl)cc2)=NN1C(=O)c1ccc(Cl)cc1` (configuration not stated), -27.7%. With `O=c1c(Cc2ccc(F)cc2)c(O)ccn1C1CC1`, the inhibition is 51.7% (active).

Turning to `Cn1c(N/N=C/c2cccs2)nc2c1c(=O)n(Cc1ccccc1)c(=O)n2C`, the inhibition is -22.5%.

Take `Oc1cccc(/C=N\Nc2nncc(-c3ccccc3)n2)c1`: the inhibition was -8.4%. As to `Cc1ccc(-n2nc3c(=O)n(CC(=O)NCc4ccccn4)nc(C)c3c2C)cc1`, the inhibition was -3.4%. In the case of `COc1ccc(C(=O)N/C(=C\c2cccc([N+](=O)[O-])c2)C(=O)Nc2cccc(C(=O)O)c2)cc1`, the inhibition is -30.8%.

With `CCN(CC)c1ccc(NC(=O)CN2C(=O)CC(C)(C)S(=O)(=O)c3ccccc32)c(C)c1`, the inhibition was -6.7%. With `COc1cc(CN2CCCC(N3CCN(c4ccc(F)cc4)CC3)C2)ccc1F` (configuration not stated), the inhibition is 61.4%. Regarding `Cc1cc(SCC(=O)c2cccs2)n2nc(C)c(-c3ccc(Cl)cc3)c2n1`, the inhibition is 79.4% (active).

Consider `CCOc1ccc(/C=C/c2nc(C#N)c(NCCCOC)o2)cc1`, for which the inhibition was -11.6%. In the case of `O=C(CN1CCSc2ccccc21)NCCCc1ccccc1`, the inhibition is -29.8%. As for `CC(C)(C)OC(=O)N1CCC(CC2CC(c3cccc(Br)c3)=NO2)(C(=O)NCC2CCCCC2)CC1` (configuration not stated), the inhibition was -0.4%.

As to `CCN1CCN(Cc2ccc(NC(=O)c3ccc(C)c(NC(=O)N4CCNC4=O)c3)cc2C(F)(F)F)CC1`, the inhibition is -7.6% and 18%.

As for `Nc1nc(Cl)nc(N(c2ccccc2)c2ccccc2)n1`, the inhibition was -8.3%. For `O=C(/C=C/c1ccccc1)NCc1cccnc1` the value was -46%; for `COc1ccccc1-c1cc(C(F)(F)F)nc(S(=O)(=O)CCCC(=O)Nc2cc(C)on2)n1`, 37%. `COc1cccc(CNC(=O)N2CCN(S(=O)(=O)c3ccc(Cl)cc3)CC2)c1`: the inhibition was 12.4%. For the molecule `CCc1ccccc1NC(=O)CCC(=O)N1CCSc2ccccc21`, the inhibition was -3%. As to `CCN(CC)S(=O)(=O)c1cccc(N=Nc2sc(N)nc2C)c1`, the inhibition is 1.1%.

With `COc1ccc(/C=C(\NC(=O)c2ccc(Cl)cc2)C(=O)NCCCn2ccnc2)cc1OC`, the inhibition is 18.2%. Regarding `Cc1cccc(C)c1Nc1nnc(SCc2nc3ccccc3s2)s1`, the inhibition is -39.5%. Consider `Cc1c(NC(N)=O)c(=O)n(-c2ccccc2)n1C`, for which the inhibition was 54.9% (active). For `CCOC(=O)c1c2c3c(cccc3[nH]c1=O)C(=O)c1ccccc1-2` the value was -40.2%; for `O=C(O)c1ccc(NC2=C(n3nnc4ccccc43)C(=O)c3ccccc3C2=O)cc1`, -3.8%; for `COc1ccc2oc(C(=O)NC(C)(C)C)c(C)c2c1`, -42.6%. Regarding `NC(=S)NNc1ccnc2cc(Cl)ccc12`, the inhibition is -8.6%. For `CCCCN(C(=O)/C=C/c1ccc(OCC(C)C)c(OCC)c1)c1c(N)n(CCC)c(=O)[nH]c1=O`, the inhibition was -20.9%. For `Cc1ccc(C)c(C(=O)CN2Cc3ccccc3C2=O)c1`, the inhibition is -5.3%. With `Cc1ccc(-c2nc(CSCC(=O)NC3CCN(Cc4ccccc4)CC3)c(C)o2)cc1`, the inhibition is 16%. For the molecule `CC(/C=N/n1cnnc1)=C\c1ccccc1`, the inhibition is -1%. For the molecule `CNC(=S)N(CCc1c(C)[nH]c2ccc(C)cc12)Cc1cccnc1`, the inhibition is -9%. For `CCOP(=O)(OCC)C(NC(C)=O)C(=O)c1ccccc1` (configuration not stated) the value was -30.2%. For the molecule `N#Cc1c(-c2ccccc2)nc(SCc2cccc(Cl)c2)[nH]c1=O`, the inhibition was 18.9%.
